Experimental data as given in PubChem BioAssay (NCI).
The panel holds about 83,000 compounds, 20% with a hit somewhere; the sample as a whole holds those more often.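 How to read the values: 0–100, growth inhibition (40 = 60% inhibited); 0, no net growth; -100 to 0, cell death (-40 = 40% of starting cells died; -100 = all dead).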 Active and inactive are the calls of the source. How the source made its calls: active means growth percent below 10; inactive means the rest.

Legend:
Experiment in all cases: NCI-60 one-dose screen, 48 h (100 = growth as untreated, 0 = no growth, -100 = all killed)
Conditions in all cases: 10 µM unless noted
[1] = tested on: K-562 leukemia
[2] = tested on: MALME-3M melanoma
[3] = tested on: MDA-MB-231 breast
[4] = tested on: RXF 393 renal
[5] = tested on: SF-268 CNS
[6] = tested on: SF-295 CNS
[7] = tested on: SF-539 CNS
[8] = tested on: UACC-257 melanoma
[9] = tested on: M14 melanoma
[10] = tested on: HT29 colon
[11] = tested on: SNB-75 CNS
[12] = tested on: SNB-19 CNS
[13] = tested on: U251 CNS
[14] = tested on: PC-3 prostate
[15] = tested on: SK-MEL-5 melanoma
[16] = tested on: UACC-62 melanoma
[17] = tested on: SK-MEL-28 melanoma
[18] = tested on: SK-MEL-2 melanoma
[19] = tested on: HCT-15 colon
[20] = tested on: LOX IMVI melanoma

Measured: growth

COC(=O)C(Cc1ccccc1)NS(=O)(=O)/N=C1\NC(=O)NC1=C(Cl)Cl (stereo not drawn)
inactive: [1] 91.8% | [2] 94.8% | [3] 101% | [4] 119% | [5] 82.9% | [6] 99.5% | [7] 54% | [8] 91% | [9] 92.9% | [10] 127% | [11] 106% | [12] 94.2% | [13] 106% | [14] 90% | [15] 98.1% | [16] 78.8% | [17] 102% | [18] 60.3%

Cc1ccc2ccc3ccc(C)nc3c2n1.Cc1ccc2ccc3ccc(C)nc3c2n1.Oc1c(Cl)cc(Cl)c2ccc(CN3CCCCC3)nc12.[Ru]
active: [2] -85.1% | [3] -84% | [4] -84.1% | [5] -54.8% | [6] -84.2% | [7] -88.2% | [8] -69.4% | [9] -94.1% | [19] -81.3% | [10] -61.7% | [11] -71% | [12] -86.4% | [13] -54.5% | [14] -82.6% | [15] -97.9% | [16] -74% | [20] -91.2% | [17] -89.9% | [18] -83.1%

C=C1CC[C@H]2[C@@](C)(CCC3OC(c4ccc(OCc5cn(C6CC(OC(C)=O)C(OC(C)=O)C(COC(C)=O)O6)nn5)cc4)OC[C@]32C)[C@@H]1/C=C/C1=CCOC1=O (stereo partly drawn)
inactive: [1] 38.8% | [2] 58% | [3] 77.9% | [4] 103% | [5] 90.3% | [6] 61% | [7] 84.8% | [8] 61.6% | [9] 93.9% | [10] 84.1% | [11] 94.8% | [12] 88.3% | [13] 92.9% | [14] 62% | [16] 70.5% | [17] 100% | [18] 100%
active: [15] 0.123%

Cc1[nH]nc2ncc(C#Cc3cncc(C(=O)Nc4ccc(CN5CCN(C)CC5)c(C(F)(F)F)c4)c3)cc12
active: [1] 7.53% | [2] -28.5% | [3] -39.2% | [4] -12.8% | [7] -3.8% | [9] -17.1% | [10] 9.72% | [11] -6.21% | [16] -15.8% | [20] -23.4% | [17] -11.4% | [18] -44.6%
inactive: [5] 21.2% | [6] 34.2% | [8] 14.7% | [12] 50.5% | [13] 40.5% | [14] 48.8%

C[C@@H](Nc1c(C#N)cnc2ccc(-c3cnc(N)nc3)cc12)c1ccccc1
active: [2] 8.07% | [4] -4.27% | [6] 2.02% | [7] 3.05% | [11] -13.2% | [16] -9.74% | [18] -42.5%
inactive: [1] 16.2% | [3] 17.9% | [5] 16.5% | [8] 33.5% | [9] 21.3% | [10] 18.7% | [12] 26.3% | [13] 18.1% | [14] 10% | [20] 11.7% | [17] 20%

N#Cc1nc(-c2ccccc2)oc1S(=O)(=O)N1CCCCC1
active: [2] -68.8% | [4] -71.8% | [9] -15.2% | [19] -35.3% | [10] 2.86% | [20] -82.5%
inactive: [3] 20.6% | [5] 110% | [6] 107% | [7] 77.3% | [8] 94.1% | [11] 94.8% | [12] 95.8% | [13] 94.5% | [14] 88.1% | [15] 93.7% | [16] 96.4% | [17] 85.1% | [18] 97.9%

Cn1cc(-c2cc(N)n3nc(-c4cn(C)c5ccc(Br)cc45)cc3n2)c2cc(Br)ccc21
active: [1] 5.07% | [10] 4.96% | [13] -37.9% | [20] 6.31%
inactive: [2] 102% | [3] 63.3% | [4] 147% | [5] 82.5% | [6] 105% | [7] 85.2% | [8] 109% | [9] 65.5% | [11] 82.2% | [12] 104% | [14] 71.9% | [15] 108% | [16] 92.1% | [17] 97.2% | [18] 120%

CCCCN1C(=O)/C(=c2\sc3n(c2=O)C2C(NN=3)N(CC)C(=O)N2CC)c2cc(Cl)ccc21 (stereo not drawn)
inactive: [1] 25.3% | [2] 73.9% | [3] 58.3% | [4] 77% | [5] 75.4% | [6] 62.3% | [7] 59.4% | [8] 89.4% | [9] 70.3% | [10] 88.4% | [11] 69.1% | [12] 90.8% | [13] 65.4% | [14] 71.2% | [16] 47.5% | [20] 75.6% | [17] 72.1% | [18] 79.9%

O=C(N/N=C/c1ccco1)c1[nH]c2ccc(Br)cc2c1-c1ccccc1
inactive: [2] 54.9% | [4] 62.2% | [5] 29.9% | [6] 21.8% | [8] 72.5% | [9] 11.6% | [11] 31.7% | [12] 41.4% | [13] 31.7% | [14] 30.2% | [16] 41.1% | [17] 59.9% | [18] 14.4%
active: [1] 8.75% | [3] 6.62% | [7] -15.1% | [10] -25.3% | [15] -16.2%

CO/N=C1\CCc2c(sc(NC(=O)c3cccc(C(F)(F)F)c3)c2C(N)=O)C1
active: [4] -6% | [11] -58.4% | [13] 3.28%
inactive: [1] 70.1% | [2] 29.4% | [3] 37.7% | [5] 51.8% | [6] 30.8% | [7] 34.2% | [8] 66% | [9] 47.7% | [10] 51.2% | [12] 27.7% | [14] 64.8% | [16] 76.8% | [17] 60.3% | [18] 63.9%

CCCC(=O)NC(c1cccc(N(C)C)c1)c1cc(C)c2cccnc2c1O (stereo not drawn)
inactive: [1] 35.3% | [2] 79.8% | [3] 48.2% | [4] 82.1% | [5] 55.1% | [6] 42.3% | [7] 53.9% | [8] 90.6% | [9] 49.3% | [10] 91.6% | [11] 76.8% | [12] 69.3% | [13] 55.5% | [14] 50.1% | [15] 62.7% | [16] 46.1% | [17] 77.1% | [18] 89.9%

COc1ccc(-n2c(SCC(=O)Nc3ccc(-c4nc5ccccc5[nH]4)cc3)nc3ccccc3c2=O)cc1
active: [1] 5.98% | [2] -57.3% | [4] -39.1% | [7] -77.3% | [9] -26.7% | [10] -5.71% | [13] -83.4% | [14] 6.41% | [16] -18.3% | [17] -64%
inactive: [3] 29% | [5] 42.6% | [6] 16.2% | [8] 45.3% | [11] 62.8% | [12] 20.9% | [18] 97.7%

Cc1nc(-c2cc3ccccc3oc2=O)ccc1C(=O)/C=C/c1ccc(N2CCOCC2)cc1
inactive: [1] 38% | [2] 57.5% | [3] 54.3% | [4] 89.6% | [5] 75.3% | [6] 66% | [7] 45.2% | [8] 89% | [9] 45.6% | [10] 80.4% | [11] 58.9% | [12] 79.9% | [13] 89.8% | [14] 86.6% | [15] 71.5% | [16] 52.1% | [20] 31.3% | [17] 72.8% | [18] 91.4%

O=C(CSc1nc2sc3c(c2c(=O)n1-c1ccc(Cl)cc1)CCCC3)NNC(=O)Nc1cccc(C(F)(F)F)c1
active: [6] 6.43% | [14] 7.37% | [20] -17% | [18] -8.08%
inactive: [1] 13.1% | [2] 29.8% | [3] 59% | [4] 81.7% | [5] 40.8% | [7] 51.1% | [8] 35.3% | [9] 32.1% | [10] 26.2% | [11] 36.3% | [12] 21.8% | [13] 16.7% | [16] 17.3% | [17] 33.2%

O=C(CSc1nc2sc3c(c2c(=O)n1-c1ccc(Cl)cc1)CCCC3)N/N=C/c1ccc(F)cc1
inactive: [1] 45.4% | [2] 100% | [3] 86.2% | [4] 118% | [5] 102% | [6] 106% | [7] 102% | [8] 109% | [9] 90.5% | [10] 60.6% | [11] 107% | [12] 101% | [13] 67.1% | [14] 87.1% | [15] 103% | [16] 97% | [20] 95.9% | [17] 108% | [18] 136%
